Measured values as given in ChEMBL document CHEMBL1201862, “PubChem BioAssay data set” (2004).
About 17,000 (5.5%) of roughly 310,000 compounds were called active. Inconclusive results (about 11%) are left out. The calls are words filed in the database; no cut-off is given here. The entries come from a sample that favours actives as a whole.

What follows are molecules tested against T1, Nuclear receptor ROR-gamma (Mus musculus) (UniProt P51450) (assay: qHTS for inhibitors of ROR gamma transcriptional activity.).
T1 sequence (whole entry): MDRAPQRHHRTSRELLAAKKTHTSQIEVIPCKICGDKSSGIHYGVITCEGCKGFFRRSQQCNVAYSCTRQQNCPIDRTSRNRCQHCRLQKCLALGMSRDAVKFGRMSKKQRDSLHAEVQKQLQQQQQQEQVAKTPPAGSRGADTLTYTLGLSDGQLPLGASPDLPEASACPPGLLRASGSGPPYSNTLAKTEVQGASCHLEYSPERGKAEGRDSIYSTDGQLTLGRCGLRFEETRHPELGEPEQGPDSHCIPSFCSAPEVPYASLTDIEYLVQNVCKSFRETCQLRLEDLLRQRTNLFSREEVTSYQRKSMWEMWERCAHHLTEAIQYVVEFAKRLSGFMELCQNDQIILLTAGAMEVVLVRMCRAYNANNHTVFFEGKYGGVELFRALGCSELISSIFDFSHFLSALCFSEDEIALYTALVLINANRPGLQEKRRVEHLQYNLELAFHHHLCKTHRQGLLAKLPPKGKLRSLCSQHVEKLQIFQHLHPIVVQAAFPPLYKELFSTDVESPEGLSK
Assay type: functional

Potency, active:
COc1ccccc1/C=C/C(=O)c1cccs1 25.1 µM
O=C(/C=C/c1ccc(Cl)cc1)c1cccs1 15.8 µM
c1ccc(-n2ncc3c(NCc4cccnc4)ncnc32)cc1 501 µM
